PubChem BioAssay
Activity calls are given as the source filed them. Unless noted, no rule for the calls is given here.

Key:
[1] = system: Wnt5a (protein binding on small-molecule microarray); test: Wnt5a binders on small-molecule microarray, primary screen, biophysical, 635/667 nm fluorescence (AID 1142); settings: 635 nm fluorescence, higher = more signal;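 also: fluorescence read at 667 nm with signal to noise per printed feature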
[2] = cell viability in Huh7 cells, primary screen, cytotoxicity control for HCV replication inhibitor project, CellTiter-Glo luminescence, basal, 48 h (AID 1143); settings: Huh7 HCV replicon, higher = more signal, called active from +8 up or from −8 down;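 also: Huh7 hepatoma cells carrying a hepatitis C replication reporter with no stimulus; test concentration not given here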
[3] = P. aeruginosa biofilm formation inhibitors, primary screen, PAO1 strain, BacTiter-Glo luminescence, LB-PBS (AID 1144); settings: 12 h, higher = more signal
[4] = CREB reporter modulators without forskolin, primary screen, cell-based, PC12, CRE-LacZ reporter, unstimulated (AID 1145); settings: no forskolin, luminescence, 4.5 h, higher = more signal, called active from +8 up or from −8 down
[5] = CREB reporter modulators under forskolin, primary screen, cell-based, PC12, CRE-LacZ reporter, forskolin-stimulated (AID 1146); settings: luminescence, 4.5 h, higher = more signal, called active from +8 up or from −8 down;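 also: PC12 cells with 6xCRE LacZ reporter stimulated by forskolin 10 µM; beta-galactosidase reporter signal reflecting CREB driven transcription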
[6] = target: Streptavidin (Streptomyces avidinii) (UniProt P22629); test: streptavidin binders on small-molecule microarray, primary screen, artefact control for SMM compound annotation, biophysical, 635/667 nm fluorescence (AID 1147); settings: streptavidin binding, higher = more signal;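 also: signal reflects streptavidin binding to arrayed compounds as a control protein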
Streptavidin (Streptomyces avidinii), sequence (P22629 whole entry, looked up): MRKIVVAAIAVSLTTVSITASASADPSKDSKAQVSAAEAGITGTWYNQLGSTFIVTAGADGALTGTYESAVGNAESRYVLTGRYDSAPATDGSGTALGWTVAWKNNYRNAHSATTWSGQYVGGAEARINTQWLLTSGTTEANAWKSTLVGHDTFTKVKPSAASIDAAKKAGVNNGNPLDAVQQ

[7] = small-molecule binders of probe aInhba, primary screen, biochemical, small-molecule microarray, 635/667 nm fluorescence (AID 1148); settings: higher = more signal;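 also: score merges 667nm spot fluorescence with signal-to-noise for antibody binding to printed compounds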
[8] = target: Torsin-1A (Homo sapiens) (UniProt O14656); test: torsin A binders from cell lysate, primary screen, small-molecule microarray, wild-type, 635/667 nm (AID 1149); settings: COS7 hTOR1A-WT lysate, 635 nm fluorescence, higher = more signal
Torsin-1A (Homo sapiens), sequence (O14656 whole entry, looked up): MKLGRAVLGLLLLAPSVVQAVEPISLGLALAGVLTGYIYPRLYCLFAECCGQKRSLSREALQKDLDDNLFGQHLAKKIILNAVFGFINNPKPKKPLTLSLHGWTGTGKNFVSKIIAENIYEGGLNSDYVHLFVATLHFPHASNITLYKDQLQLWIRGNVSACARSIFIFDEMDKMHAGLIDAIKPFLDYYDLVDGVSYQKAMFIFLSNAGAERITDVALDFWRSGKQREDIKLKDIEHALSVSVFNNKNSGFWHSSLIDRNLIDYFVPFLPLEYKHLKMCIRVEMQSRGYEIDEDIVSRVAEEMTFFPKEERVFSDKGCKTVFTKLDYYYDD

[9] = target: Torsin-1A (Homo sapiens) (UniProt O14656); test: small-molecule binders of mutant TOR1A in lysate, primary screen, cell lysate, small-molecule microarray, COS7 lysate, 635/667 nm fluorescence (AID 1150); settings: COS7 hTOR1A mutant lysate, 635 nm fluorescence, higher = more signal;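 also: score pools 667 nm emission and signal to noise measuring lysate protein binding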
[10] = system: Sonic hedgehog protein (Shh); test: small-molecule binders of Shh protein, primary screen, biochemical, small-molecule microarray, 635/667 nm fluorescence (AID 1151); settings: small-molecule microarray binding, 635 nm fluorescence; higher = more signal;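 also: Shh protein binding to compounds spotted on small-molecule microarray slides; score combines spot fluorescence intensity with signal-to-noise across triplicate slides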
[11] = E. coli DRC41 culture turbidity changes, primary screen, E. coli filamentation inducer project, strain DRC41, OD650, 48 h (AID 1152);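 also: E. coli MC1000 strain DRC41 lacking acrAB efflux pump and sulA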; settings: E. coli DRC41 (acrAB sulA), higher = more signal, called active from +8 up or from −8 down
[12] = small-molecule binders of probe aLefty1, primary screen, biochemical, small-molecule microarray, 635/667 nm fluorescence (AID 1153); settings: higher = more signal;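 also: score merges spot fluorescence with signal-to-noise ratio from the scanned slide images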
[13] = PSAC antagonists in infected red cells, primary screen, cell-based, P. falciparum Indochina, OD700, 1 h (AID 1154); settings: P. falciparum Indochina infected RBC osmotic lysis, higher = more signal, called active from +8 up or from −8 down
[14] = PSAC antagonists in infected red cells, primary screen, cell-based, P. falciparum Indochina, OD700, 2 h (AID 1155);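 also: lysis reports solute entry through the parasite surface anion channel PSAC; channel blockers reduce lysis of infected cells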; settings: P. falciparum Indochina infected erythrocytes, osmotic lysis OD700; higher = more signal, called active from +8 up or from −8 down
[15] = osmotic lysis modulators in infected erythrocytes, primary screen, PSAC antagonist project, cell-based, P. falciparum Indochina, OD700, 3 h (AID 1156); settings: higher = more signal, called active from +8 up or from −8 down
[16] = PSAC antagonists in infected red cells, primary screen, cell-based, P. falciparum Indochina, OD700, 18 h (AID 1157); settings: P. falciparum Indochina infected erythrocytes, osmotic lysis OD700, 18 h; higher = more signal, called active from +8 up or from −8 down
[17] = modulators of S6 phosphorylation in cells, primary screen, cell-based, A549, cytoblot, luminescence, serum-stimulated (AID 1158); settings: A549 phospho-S6 cytoblot, 5 h, higher = more signal;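 also: serum-stimulated A549 lung adenocarcinoma cells; signal is phosphorylated S6 detected by cytoblot immunostaining with HRP secondary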
[18] = target: NADPH oxidase 2 (Homo sapiens) (UniProt P04839); test: NOX2-dependent H2O2 signal modulators, primary screen, NOX inhibitor project, cell-based, HEK293-NOX2, PMA-stimulated, Amplex Red fluorescence (AID 1159); settings: 45 min, higher = more signal, called active from +8 up or from −8 down; also: test concentration not given here
NADPH oxidase 2 (Homo sapiens), sequence (P04839 whole entry, looked up): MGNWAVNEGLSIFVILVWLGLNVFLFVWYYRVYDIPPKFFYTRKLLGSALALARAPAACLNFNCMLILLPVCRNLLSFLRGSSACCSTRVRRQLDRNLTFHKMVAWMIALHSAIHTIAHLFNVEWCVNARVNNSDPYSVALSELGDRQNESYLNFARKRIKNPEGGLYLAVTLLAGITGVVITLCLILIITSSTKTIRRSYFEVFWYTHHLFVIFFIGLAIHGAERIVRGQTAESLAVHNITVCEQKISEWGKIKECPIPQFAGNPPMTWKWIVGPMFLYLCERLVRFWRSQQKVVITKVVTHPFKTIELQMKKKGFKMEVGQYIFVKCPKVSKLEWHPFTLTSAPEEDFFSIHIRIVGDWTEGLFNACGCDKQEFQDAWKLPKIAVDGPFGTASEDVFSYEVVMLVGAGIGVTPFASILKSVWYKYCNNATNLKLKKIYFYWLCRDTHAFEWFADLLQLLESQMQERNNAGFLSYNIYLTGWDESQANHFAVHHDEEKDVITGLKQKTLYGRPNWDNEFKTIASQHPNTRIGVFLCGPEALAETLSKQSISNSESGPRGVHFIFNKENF

[19] = target: NADPH oxidase 4 (Homo sapiens) (UniProt Q9NPH5); test: NOX4-dependent H2O2 signal modulators, primary screen, NOX inhibitor project, cell-based, HEK293-NOX4, tetracycline-induced, Amplex Red fluorescence (AID 1160); settings: 45 min, higher = more signal, called active from +8 up or from −8 down
NADPH oxidase 4 (Homo sapiens), sequence (Q9NPH5 whole entry, looked up): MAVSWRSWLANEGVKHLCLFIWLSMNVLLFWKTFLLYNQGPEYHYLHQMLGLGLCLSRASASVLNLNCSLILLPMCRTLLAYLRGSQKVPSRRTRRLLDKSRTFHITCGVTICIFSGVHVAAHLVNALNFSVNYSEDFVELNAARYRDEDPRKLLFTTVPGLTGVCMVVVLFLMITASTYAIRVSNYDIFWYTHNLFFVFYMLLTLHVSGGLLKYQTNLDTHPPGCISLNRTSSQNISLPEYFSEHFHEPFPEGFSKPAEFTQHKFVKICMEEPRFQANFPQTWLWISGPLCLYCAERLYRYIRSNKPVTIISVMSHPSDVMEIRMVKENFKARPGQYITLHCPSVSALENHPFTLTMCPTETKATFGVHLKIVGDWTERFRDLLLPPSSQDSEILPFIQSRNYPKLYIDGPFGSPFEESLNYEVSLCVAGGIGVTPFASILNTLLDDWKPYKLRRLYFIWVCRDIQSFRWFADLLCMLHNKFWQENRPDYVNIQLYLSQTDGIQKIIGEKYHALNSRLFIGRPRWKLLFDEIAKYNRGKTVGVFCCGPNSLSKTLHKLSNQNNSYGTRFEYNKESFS

[20] = target: NADPH oxidase 5 (Homo sapiens) (UniProt Q96PH1); test: NOX5-dependent H2O2 signal modulators, primary screen, NOX inhibitor project, cell-based, HEK293-NOX5, Amplex Red fluorescence (AID 1161); settings: HEK293-NOX5, ionomycin, 45 min, higher = more signal
NADPH oxidase 5 (Homo sapiens), sequence (Q96PH1 whole entry, looked up): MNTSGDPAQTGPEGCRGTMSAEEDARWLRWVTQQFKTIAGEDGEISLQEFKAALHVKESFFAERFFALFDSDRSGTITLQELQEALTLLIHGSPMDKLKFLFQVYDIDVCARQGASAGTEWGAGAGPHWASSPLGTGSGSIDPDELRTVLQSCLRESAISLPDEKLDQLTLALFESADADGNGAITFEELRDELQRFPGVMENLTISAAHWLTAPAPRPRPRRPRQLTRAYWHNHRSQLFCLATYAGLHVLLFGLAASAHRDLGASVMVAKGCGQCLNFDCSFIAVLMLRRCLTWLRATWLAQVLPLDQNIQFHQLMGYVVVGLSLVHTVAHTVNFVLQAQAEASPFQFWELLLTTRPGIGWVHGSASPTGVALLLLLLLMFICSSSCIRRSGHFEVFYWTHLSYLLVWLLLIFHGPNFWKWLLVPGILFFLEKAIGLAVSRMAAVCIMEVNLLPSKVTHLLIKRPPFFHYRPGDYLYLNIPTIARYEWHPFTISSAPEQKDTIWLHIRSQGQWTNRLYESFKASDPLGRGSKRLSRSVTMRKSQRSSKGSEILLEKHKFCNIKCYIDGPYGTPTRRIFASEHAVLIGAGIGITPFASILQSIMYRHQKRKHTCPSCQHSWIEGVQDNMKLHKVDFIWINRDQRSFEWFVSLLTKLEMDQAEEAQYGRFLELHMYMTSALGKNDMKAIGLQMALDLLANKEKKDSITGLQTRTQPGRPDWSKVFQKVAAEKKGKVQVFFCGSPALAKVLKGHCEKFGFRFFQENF

C=C(CCCC)C(=O)CC[C@H](OC(=O)c1cccnc1)c1ccccc1OCCO
composite z-score [1]: 0.218 | z-score [2]: -2.15 (inactive) | z-score [3]: -0.0162 (inactive) | z-score [4]: 2.21 (inactive) | z-score [5]: 1.94 (inactive) | composite z-score [6]: -0.423 | composite z-score [7]: -0.128 | composite z-score [8]: 1.07 | composite z-score [9]: 0.218 | composite z-score [10]: 0.552 | z-score [11]: 0.853 (inactive) | composite z-score [12]: -0.012 | z-score [13]: 16 (active) | z-score [14]: 1.6 (inactive) | z-score [15]: 0.232 (inactive) | z-score [16]: -0.674 (inactive) | z-score [17]: 1.28 | z-score [18]: -1.2 (inactive) | z-score [19]: -0.324 (inactive) | z-score [20]: -2.33

[N-]=[N+]=Nc1ccccc1C[C@@]1(C(=O)NCCN2CCOCC2)N=C(c2ccc(OCCCO)cc2)O[C@@H]1c1ccccc1
composite z-score [1]: 0.785 | z-score [2]: -3.8 (inactive) | z-score [3]: -0.49 (inactive) | z-score [4]: -0.435 (inactive) | z-score [5]: -1.61 (inactive) | composite z-score [6]: 0.302 | composite z-score [7]: 0.258 | composite z-score [8]: 0.304 | composite z-score [9]: 0.617 | composite z-score [10]: 0.721 | z-score [11]: 1.06 (inactive) | composite z-score [12]: 0.234 | z-score [13]: 28.8 (active) | z-score [14]: 24.3 (active) | z-score [15]: 2.41 (inactive) | z-score [16]: 5.39 (inactive) | z-score [17]: 0.368 | z-score [18]: -0.57 (inactive) | z-score [19]: 1.25 (inactive) | z-score [20]: 0.589

CN1C2C=C(CCCO)C(C3C(=O)N(C(N)=O)C(=O)C32)C1c1ccc(CN2CCCC2)cc1 (stereo not given)
composite z-score [1]: 0.269 | z-score [2]: 1.23 (inactive) | z-score [3]: -0.938 (inactive) | z-score [4]: -0.83 (inactive) | z-score [5]: 1.31 (inactive) | composite z-score [6]: -0.411 | composite z-score [7]: -0.299 | composite z-score [8]: -0.14 | composite z-score [9]: -0.266 | composite z-score [10]: -0.138 | z-score [11]: 0.0489 (inactive) | composite z-score [12]: -0.189 | z-score [13]: 0.114 (inactive) | z-score [14]: 0.229 (inactive) | z-score [15]: -0.695 (inactive) | z-score [16]: -0.11 (inactive) | z-score [17]: -0.0852 | z-score [18]: -1.52 (inactive) | z-score [19]: 0.171 (inactive) | z-score [20]: -0.0223

C=CCOC(=O)[C@H]1[C@@H]2C(=O)O[C@@H](c3ccccc3)[C@@H](c3ccccc3)N2[C@@H](c2ccc(OCCOC(=O)[C@@H]3C[C@@H]4C(=O)N[C@@H](CCCCN(C)C)C(=O)N4[C@@H]3c3ccc(O)cc3)cc2)[C@]12C(=O)Nc1ccc(I)cc12
composite z-score [1]: 0.451 | z-score [2]: -0.135 (inactive) | z-score [3]: -1.02 (inactive) | z-score [4]: -0.935 (inactive) | z-score [5]: 1.04 (inactive) | composite z-score [6]: 0.218 | composite z-score [7]: 0.0082 | composite z-score [8]: 1.22 | composite z-score [9]: 0.671 | composite z-score [10]: 1.71 | z-score [11]: -0.785 (inactive) | composite z-score [12]: -0.15 | z-score [13]: -0.117 (inactive) | z-score [14]: 1.39 (inactive) | z-score [15]: 5.33 (inactive) | z-score [16]: 0.448 (inactive) | z-score [17]: -0.724 | z-score [18]: 1.41 (inactive) | z-score [19]: 0.74 (inactive) | z-score [20]: -0.496

C=CC[C@]1(C(=O)NCCCOC)N=C(c2ccc(OCCCO)cc2)O[C@H]1c1ccccc1N=[N+]=[N-]
composite z-score [1]: 0.485 | z-score [2]: -2.57 (inactive) | z-score [3]: -0.742 (inactive) | z-score [4]: 2.14 (inactive) | z-score [5]: -1.5 (inactive) | composite z-score [6]: 1.39 | composite z-score [7]: 0.611 | composite z-score [8]: 0.0108 | composite z-score [9]: 0.878 | composite z-score [10]: -0.477 | z-score [11]: 0.239 (inactive) | composite z-score [12]: 0.479 | z-score [13]: 33.6 (active) | z-score [14]: 32.2 (active) | z-score [15]: 3.35 (inactive) | z-score [16]: 8.48 (active) | z-score [17]: -0.403 | z-score [18]: -1.06 (inactive) | z-score [19]: 1.33 (inactive) | z-score [20]: -0.678

CCCC#C[Si](O[C@H](CC)c1cn([C@H](CO)Cc2ccccc2)nn1)(C(C)C)C(C)C
composite z-score [1]: 0.998 | z-score [2]: -0.727 (inactive) | z-score [3]: -0.259 (inactive) | z-score [4]: -0.388 (inactive) | z-score [5]: -0.0711 (inactive) | composite z-score [6]: 0.949 | composite z-score [7]: -0.128 | composite z-score [8]: 0.402 | composite z-score [9]: 0.511 | composite z-score [10]: 0.482 | z-score [11]: 1.12 (inactive) | composite z-score [12]: 0.145 | z-score [13]: 0.442 (inactive) | z-score [14]: 0.479 (inactive) | z-score [15]: -1.31 (inactive) | z-score [16]: 0.752 (inactive) | z-score [17]: -0.675 | z-score [18]: 0.819 (inactive) | z-score [19]: 0.272 (inactive) | z-score [20]: 0.493

O=C1OCC=C[C@H]2OC34C=CCN(CCN5CCOCC5)C(=O)[C@H]3N(CCCO)C(=O)[C@@H]4[C@@H]12 (stereo not given in full)
composite z-score [1]: -0.418 | z-score [2]: -2.3 (inactive) | z-score [3]: -0.0222 (inactive) | z-score [4]: 0.329 (inactive) | z-score [5]: 1.5 (inactive) | composite z-score [6]: 0.212 | composite z-score [7]: -0.128 | composite z-score [8]: 0.267 | composite z-score [9]: 0.156 | composite z-score [10]: 1 | z-score [11]: 0.109 (inactive) | composite z-score [12]: -0.147 | z-score [13]: 0.64 (inactive) | z-score [14]: -0.385 (inactive) | z-score [15]: 1.27 (inactive) | z-score [16]: -1.19 (inactive) | z-score [17]: 1.08 | z-score [18]: 0.812 (inactive) | z-score [19]: -1.16 (inactive) | z-score [20]: 0.375

CN1C(=O)C2C=CC(C(O)c3ccc(I)cc3)N(N3CCCCC3)C2C1=O (stereo not given)
composite z-score [1]: 0.512 | z-score [2]: -0.394 (inactive) | z-score [3]: 0.175 (inactive) | z-score [4]: 0.246 (inactive) | z-score [5]: 0.818 (inactive) | composite z-score [6]: 1.42 | composite z-score [7]: 0.303 | composite z-score [8]: 0.702 | composite z-score [9]: 1.6 | composite z-score [10]: 0.624 | z-score [11]: -2.04 (inactive) | composite z-score [12]: 0.699 | z-score [13]: 4.08 (inactive) | z-score [14]: 0.399 (inactive) | z-score [15]: 1.33 (inactive) | z-score [16]: 0.701 (inactive) | z-score [17]: -1.04 | z-score [18]: -0.229 (inactive) | z-score [19]: -2.14 (inactive) | z-score [20]: -1.63
